ChEMBL document CHEMBL4513216, “Probing the Open Global Health Chemical Diversity Library for Multistage-Active Starting Points for Next-Generation Antimalarials” (ACS Infect Dis, 2020)
Screen size: about 69,000 compounds; about 8,600 (12%) showed an effect of 50% or more. Shown is part of a subset that was picked to be rich in strong results.

The compounds below were run on Plasmodium berghei (assay: Screen against P. berghei liver stage (PbLuc), transformed with Luciferase, at 10uM). Details: tested at 10 uM.
Type: functional, HepG2

Compared with `Cc1nc(C(C)n2cc3[nH]cccc-3c2=O)cs1` (stereo not given), `COc1cc(C)nc(N2CCN(C(=O)c3cccc(C#N)c3)CC2)n1` is lower in INHIBITION: 33.7% for the first, 8.64% for the second.

First: CCN(Cc1noc(C2CC2)n1)C(=O)c1onc2ccccc12
Second: c1ccc2oc(CCCN3CCCC(Cn4cncn4)C3)nc2c1 (stereo not given)
The INHIBITION of the first is higher: 48.1% for the first, 45.7% for the second.

First: O=C1CCCN1Cc1nnc(SCc2ccc3c(c2)CCC3)o1
Second: Cc1nnc(N2CCCC3(CN(Cc4ccc(F)cc4)CCO3)C2)o1 (stereo not given)
The INHIBITION of the first is lower: 13.2% for the first, 57.4% for the second.

First: Cc1n[nH]cc1CNCC1(c2cccc(F)c2)CCOCC1
Second: Cc1n[nH]c(C)c1CNCC(O)c1cccc(Cl)c1 (stereo not given)
The INHIBITION of the first is lower: -11.9% for the first, 46% for the second.

Going from `Cn1cc(CN2CCC(F)(F)C3(CCN(c4cccc(F)c4)C3)C2)cn1` (stereo not given) to `Cn1cc(CN2CCOC3(CCCN(c4cccc(F)c4)C3)C2)cn1` (stereo not given), the INHIBITION rises from -0.371% to 73%.

Going from `Cc1nnc(N2CCCC3(CN(Cc4cnn(C)c4)CCO3)C2)o1` (stereo not given) to `Cc1nnc(N2CCCC3(CN(Cc4cccnc4)CCO3)C2)o1` (stereo not given), the INHIBITION falls from 41.2% to 22.2%.

First: c1cnc(N2CCOCC3(CNCCO3)C2)nc1 (stereo not given)
Second: Fc1ccc(N2CCOC3(COCCN(c4ncccn4)C3)C2)cc1 (stereo not given)
The INHIBITION of the first is lower: 22.2% for the first, 61.1% for the second.

Compared with `Fc1cccc(N2CCCC3(C2)CN(c2cnccn2)CCO3)c1` (stereo not given), `Fc1cccc(N2CCOC3(CCCN(c4cnccn4)C3)C2)c1` (stereo not given) is higher in INHIBITION: 23.3% for the first, 41% for the second.

Going from `Fc1cccc(N2CCCC3(C2)CN(c2ncccn2)CCO3)c1` (stereo not given) to `Fc1cccc(N2CCCC3(CN(Cc4ccccn4)CCO3)C2)c1` (stereo not given), the INHIBITION falls from 80.5% to -9.42%.

First: Cc1nnc(N2CCCC3(CN(Cc4ccncc4)CCO3)C2)o1 (stereo not given)
Second: COc1ccc(CN2CCOC3(CCCN(c4nnc(C)o4)C3)C2)cc1 (stereo not given)
The INHIBITION of the first is lower: 10.1% for the first, 31.8% for the second.

Going from `c1ccc(CN2CCOC3(COCCN(c4ncccn4)C3)C2)nc1` (stereo not given) to `Fc1cnc(N2CCCC3(CN(Cc4ccncc4)CCO3)C2)nc1` (stereo not given), the INHIBITION falls from 20.1% to 1.71%.

First: Cc1cc(O)cc(=O)n1CCCC(=O)Nc1n[nH]c2ccccc12
Second: Cc1cc(OCC(N)=O)ccc1NC(=O)C(C)Cc1ccccc1F (stereo not given)
The INHIBITION of the first is lower: 9.96% for the first, 39.6% for the second.

Going from `COCC1CN(S(=O)(=O)N(C)C)Cc2ncn(CC3CC3)c21` (stereo not given) to `COCC(=O)N1CCC[C@]2(C(=O)N(C)C)CN(c3ccccn3)C[C@@H]2C1`, the INHIBITION falls from 5.56% to -4.56%.

First: Cc1cccc(CO[C@H]2CN(c3nnc(C)s3)[C@@H]3CCCO[C@H]23)n1
Second: Cc1noc(C)c1CN1CCC(N(C)Cc2nnc(C3CC3)n2C)C1 (stereo not given)
The INHIBITION of the first is higher: 22.2% for the first, 19.2% for the second.

First: Cc1nc(CN2CCC3(CCCN(C(=O)c4cnccn4)C3)C2)cs1 (stereo not given)
Second: CC(=O)N1CCCC2(CN(Cc3ccncc3)CCO2)C1 (stereo not given)
The INHIBITION of the first is higher: -2.46% for the first, -7.59% for the second.

First: Cc1cc(CN2CCCC2c2c(C)nn(C)c2Cl)on1 (stereo not given)
Second: Cc1cc(C)n(C2CCN(Cc3c(-c4cc(C)on4)nn(C)c3Cl)C2)n1 (stereo not given)
The INHIBITION of the first is higher: 47% for the first, 28.5% for the second.

Compared with `Cc1cnn(CC2CN(Cc3ccc(C(N)=O)cc3)CCO2)c1` (stereo not given), `CCNC(=O)C1CN(Cc2c(-c3cc(C)on3)nn(C)c2Cl)CCO1` (stereo not given) is higher in INHIBITION: 37.4% for the first, 43% for the second.

First: c1ccc(CN2CCOC3(CCCN(c4nccs4)C3)C2)cc1 (stereo not given)
Second: Fc1cccc(N2CCCC3(CN(Cc4nccs4)CCO3)C2)c1 (stereo not given)
The INHIBITION of the first is lower: 43.9% for the first, 88.2% for the second.

Compared with `Fc1cccc(N2CCCC3(CN(Cc4cccnc4)CCO3)C2)c1` (stereo not given), `Fc1cccc(N2CCCC3(CN(Cc4ccncc4)CCO3)C2)c1` (stereo not given) is higher in INHIBITION: 71.9% for the first, 81.3% for the second.

First: Cc1nnc(N2CCCC3(CN(Cc4nccs4)CCO3)C2)o1 (stereo not given)
Second: Cc1cc(-c2nn(C)c(Cl)c2CN2CC[C@@](O)(C3CCC3)[C@H](C)C2)no1
The INHIBITION of the first is lower: 8.67% for the first, 33.9% for the second.

First: O=C(c1cnccn1)N1C[C@@H]2C[C@@H](c3nc(C4CC4)cs3)O[C@@H]2C1
Second: O=C1[C@H]2CN(C3CCOC3)C[C@H]2CN1c1ccccc1 (stereo not given in full)
The INHIBITION of the first is higher: 10.7% for the first, 10.5% for the second.

Going from `COc1ccc2c(c1)C(=O)NC1(CC2)CCN(Cc2ccccn2)C1` (stereo not given) to `Cc1cc(-c2nn(C)c(Cl)c2CN2CCC3(CC2)[C@H](O)C[C@@H]3O)no1`, the INHIBITION rises from 17.9% to 50.3%.

Compared with `CNC(=O)NC(=O)CCSCc1cc(F)cc2cccnc12`, `O=C(NC1CC1)c1ccn(COc2c(Cl)cccc2Cl)n1` is higher in INHIBITION: 11.5% for the first, 43.3% for the second.

First: Cc1cc(C)n(CCNc2ncnc3c2NC(=O)CN3)n1
Second: Cc1cc(C)n(CCCNc2ncnc3c2NC(=O)CN3)n1
The INHIBITION of the first is lower: 44.1% for the first, 57.3% for the second.

Going from `Cc1nn(CCNc2ncnc3c2NC(=O)CN3)c(C)c1Cl` to `Cc1cc(-c2nn(C)c(Cl)c2CN2CC[C@H](CO)[C@@H](O)C2)no1`, the INHIBITION falls from 42.4% to 36.7%.

Compared with `Cc1ccoc1C1=NNC(=CN2CCCC(Cn3cncn3)C2)O1` (stereo not given), `Cc1cc(-c2nn(C)c(Cl)c2CN2CCOCC(O)C2)no1` (stereo not given) is higher in INHIBITION: 27.1% for the first, 41.8% for the second.

First: Cc1cc(-c2nn(C)c(Cl)c2CN2Cc3ccccc3C(O)C2)no1 (stereo not given)
Second: Cc1cc(-c2nn(C)c(Cl)c2CN2CCOC(C(=O)O)C2)no1 (stereo not given)
The INHIBITION of the first is higher: 51.8% for the first, 17.6% for the second.

`Cc1cc(-c2nn(C)c(Cl)c2CN2CCN(C)C(C(=O)O)C2)no1` (stereo not given) was tested, and the INHIBITION was 59.4%.
